Screening data from PubChem BioAssay.
AMPAR-TARP mod: modulators of AMPA receptor GluA2-stargazin complexes. HEK293 GluA2+stargazin, membrane potential dye (FDSS), glutamate EC50; hits were called plate by plate, in both directions. calls only at 30 µM. O88602+P19491. hit rate 3.5% among 40,000;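 active = any of four per-well response measures lying three or more SD from its plate-wide compound average, in either direction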
GIRK2 act: Activators of human GIRK2-containing channels | activation (% efficacy), % for hits at 37.5 µM | AID 1259324 | HEK293 GIRK2/NPY4 cells, thallium flux fluorescence | P48051 | 34,000 tested, under 10 active;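 active = primary screen hit, no activity in plain HEK293 cells, and in GIRK2-only cells above 5% efficacy rising with concentration; inactive = the rest, including fluorescent compounds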;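 also: efficacy is normalized control-subtracted fluorescence 15 s after thallium addition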
Target sequence (P48051 whole entry, looked up): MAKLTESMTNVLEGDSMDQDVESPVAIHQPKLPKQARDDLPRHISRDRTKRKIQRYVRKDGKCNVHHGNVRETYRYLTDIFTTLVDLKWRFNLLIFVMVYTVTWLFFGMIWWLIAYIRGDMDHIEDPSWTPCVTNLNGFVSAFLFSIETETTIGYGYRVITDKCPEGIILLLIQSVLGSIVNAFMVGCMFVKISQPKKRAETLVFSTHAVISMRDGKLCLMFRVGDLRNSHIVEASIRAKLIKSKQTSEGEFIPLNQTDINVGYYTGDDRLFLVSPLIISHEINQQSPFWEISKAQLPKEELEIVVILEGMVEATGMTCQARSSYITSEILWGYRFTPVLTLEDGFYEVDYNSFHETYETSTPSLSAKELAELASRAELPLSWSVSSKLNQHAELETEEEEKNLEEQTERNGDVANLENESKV
Active calls of the source: *. The full list was thinned out, with hits kept by preference.

For Cc1nn(C2CCS(=O)(=O)C2)c(C)c1CC(=O)Nc1ccc(F)c(Cl)c1 (configuration not stated) the results were AMPAR-TARP mod inactive and GIRK2 act inactive.
CCN(C1CCCCC1)S(=O)(=O)c1ccc(C(=O)Nc2c(C(N)=O)oc3ccccc23)cc1 was read as AMPAR-TARP mod inactive and GIRK2 act inactive.
CC(C)N(C)S(=O)(=O)c1ccc(C(=O)Nc2nc(-c3ccncc3)cs2)cc1 was read as AMPAR-TARP mod active and GIRK2 act inactive.
Screening COc1cc(COCC2CCN(C(=O)CC(c3ccccc3)c3ccccc3)CC2)cc(OC)c1 returned AMPAR-TARP mod inactive and GIRK2 act inactive.
For COc1ccc(CCNc2cc(C)nc3c(-c4ccccc4OC)cnn23)cc1OC the results were AMPAR-TARP mod active and GIRK2 act inactive.
`COc1cccc2sc(N(CCCN(C)C)C(=O)c3cc(C)nn3C)nc12` gave AMPAR-TARP mod inactive and GIRK2 act inactive.
`Cn1c(=O)c2c(SCC(=O)NCCc3ccccc3)ccnc2n(C)c1=O` gave AMPAR-TARP mod inactive and GIRK2 act inactive.
For Cc1nccn1CCNC(=O)C(=O)Nc1ccc2c(c1)OCO2 the results were AMPAR-TARP mod inactive and GIRK2 act inactive.
`COc1ccc(CC(=O)NCC2COC3(CCCCC3)O2)cc1OC` (configuration not stated) gave AMPAR-TARP mod inactive and GIRK2 act inactive.
Screening COc1cccc(NC(=O)Nc2ccc(N3CCCS3(=O)=O)cc2)c1 returned AMPAR-TARP mod inactive and GIRK2 act inactive.
Screening Cc1ccc(C)c(NC(=O)c2ccc(S(=O)(=O)N3CCCCC3)cc2)c1 returned AMPAR-TARP mod inactive.
CCc1cnc2c(c1SCC(=O)N1CCN(c3ccccc3)CC1)c(=O)n(C)c(=O)n2C was read as AMPAR-TARP mod inactive and GIRK2 act inactive.
Cc1c(C(=O)N2CCC3(CC2)OCCO3)c(C(F)(F)F)nn1C was read as AMPAR-TARP mod inactive and GIRK2 act inactive.
`COc1ccc(N(Cc2cccc(Cl)c2)S(=O)(=O)c2ccc3nncn3c2)cc1` gave AMPAR-TARP mod inactive and GIRK2 act inactive.
Screening COc1ccc(-c2noc(CSc3nc4ccccc4c(=O)n3Cc3ccco3)n2)cc1OC returned AMPAR-TARP mod active.
O=C(NCCN1CCN(C(=O)c2ccsc2)CC1)c1cccs1 was read as AMPAR-TARP mod inactive and GIRK2 act inactive.
Screening Cc1cc(C)c(C)c(OCC(O)CN2C(C)(C)CC(O)CC2(C)C)c1 (configuration not stated) returned AMPAR-TARP mod active and GIRK2 act inactive.
`COc1nn(C)cc1C(=O)Nc1ccc2c(c1)N(C(=O)c1ccco1)CC2` gave AMPAR-TARP mod active and GIRK2 act inactive.
COc1ccc2sc(N(CCCN3CCOCC3)C(=O)c3ccno3)nc2c1 was read as AMPAR-TARP mod active and GIRK2 act inactive.
For CCC(C)Sc1nnc(Cn2c(=O)sc3ccccc32)n1C (configuration not stated) the results were AMPAR-TARP mod inactive.
For CC(=O)Nc1ccc(S(=O)(=O)N2CCN(C(=O)c3cnn4ccccc34)CC2)cc1 the results were AMPAR-TARP mod inactive and GIRK2 act inactive.
Screening COCCCNC(=O)C(=O)Nc1c2c(nn1-c1ccc(Cl)cc1)CS(=O)(=O)C2 returned AMPAR-TARP mod inactive.
`O=C(c1ncccn1)N1CCCC1` gave GIRK2 act inactive.
`COCCNC(=O)C(=O)NCC1(c2cccs2)CC1` gave AMPAR-TARP mod inactive and GIRK2 act inactive.
Screening Cc1cc(N2CCCCC2)nc(N2CCN(C(=O)Cc3ccccc3)CC2)n1 returned AMPAR-TARP mod active and GIRK2 act inactive.
Screening O=C(Cn1c(=O)n(C2CC2)c(=O)c2nscc21)Nc1ccc(F)c(Cl)c1 returned AMPAR-TARP mod active and GIRK2 act inactive.
COc1ccc(S(=O)(=O)NCC(C)(O)CCSC)cc1Cl (configuration not stated) was read as AMPAR-TARP mod active and GIRK2 act inactive.
For CCOc1cc(C)ccc1S(=O)(=O)N1CC(C)CC(C)C1 (configuration not stated) the results were AMPAR-TARP mod active.
For COc1cc(NC(=O)c2cccc(Br)c2)ccc1N1CCCC1=O the results were AMPAR-TARP mod inactive and GIRK2 act inactive.
For C=CCn1c(C2CC(=O)N(Cc3ccccc3)C2)nc2ccccc21 (configuration not stated) the results were AMPAR-TARP mod inactive.
Cc1cccc(C)c1NC(=O)COc1ccc2c(C)cc(=O)oc2c1C was read as AMPAR-TARP mod inactive.
Screening COc1cccc(-n2ccn(CC(=O)Nc3ccc(OC)c(OC)c3)c(=O)c2=O)c1 returned AMPAR-TARP mod inactive.
For COc1ccc(-c2ccc(=O)n(CCNS(=O)(=O)c3ccc4c(c3)CCCC4)n2)cc1 the results were AMPAR-TARP mod inactive.
`CN1C(=O)Cc2cc(NC(=O)c3ccno3)ccc21` gave AMPAR-TARP mod active and GIRK2 act inactive.
COc1ccc(OC)c2c1sc(=NC(=O)c1cc(C)no1)n2C was read as AMPAR-TARP mod inactive and GIRK2 act inactive.
`O=C(Nc1ccc2c(c1)N(C(=O)C1CC1)CC2)c1cc(Br)ccc1Cl` gave AMPAR-TARP mod inactive and GIRK2 act inactive.
For COc1cccc(C(=O)Nn2cnc3c(cnn3C(C)(C)C)c2=O)c1 the results were AMPAR-TARP mod inactive.
For CCn1nc(C(=O)N=c2sc3cc(OC)ccc3n2CCSC)cc1C the results were GIRK2 act inactive.
O=C1c2cc(NC(=O)C3(c4cccs4)CCCC3)ccc2OCCC2CCCCN12 (configuration not stated) was read as AMPAR-TARP mod active and GIRK2 act inactive.
For COc1cccc(C(=O)Nc2nnc(-c3ccc(Br)s3)o2)c1 the results were AMPAR-TARP mod inactive and GIRK2 act inactive.
For CCOc1ccc2ccccc2c1C(=O)NCC(O)(c1ccco1)C1CC1 (configuration not stated) the results were AMPAR-TARP mod active and GIRK2 act inactive.
For Cc1ccc(-c2csc(NC(=O)C3CCN(S(=O)(=O)c4ccc(C)cc4)CC3)n2)cc1 the results were AMPAR-TARP mod inactive.
`COc1ccc2cc(CNc3ccc(C)cc3)c(=O)n(CC(=O)Nc3ccc(F)cc3)c2c1` gave AMPAR-TARP mod inactive and GIRK2 act inactive.
For O=C(NCc1ccncc1)C(=O)Nc1ccc(F)c([N+](=O)[O-])c1 the results were AMPAR-TARP mod inactive and GIRK2 act inactive.
O=C(Nc1cccc(-c2cnc3n2CCC3)c1)c1ccc2nc[nH]c2c1 was read as AMPAR-TARP mod active and GIRK2 act inactive.
`COc1ccc(N2CCN(C(=O)CC(c3ccccc3)c3ccccc3)CC2)nn1` gave GIRK2 act inactive.
`Cc1cccc2sc(N(CCN3CCOCC3)C(=O)c3ccc([N+](=O)[O-])o3)nc12` gave AMPAR-TARP mod active and GIRK2 act inactive.
Screening Cc1cc(CN2CCC(CNS(=O)(=O)CCc3ccccc3)CC2)c(C)o1 returned GIRK2 act inactive.
